In the library only some 3.1% were active in any assay of this set; here they are far more common.
EBV LMP1 NFkB = reduces LMP1-driven NF-kappaB luciferase signal; LMP1-induced NF-kappaB luciferase reporter cells, luminescence; inhibition, % at 12.5 µM; actives 0.69% (n = 350,000); in the data active = inhibition above about 41%;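 note: 0% = neutral control wells and 100% = reference inhibitor control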
EWS-Fli block = inhibitors of EWS/Fli oncoprotein transcriptional activity. A673 NR0B1-luciferase reporter, viability-normalised. actives 0.67% (n = 350,000). inhibition, % at 12.6 µM. AID 651661;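 active = mean inhibition of at least 50% after viability correction, with every replicate also passing that limit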;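 note: firefly luciferase signal divided by Alamar Blue viability fluorescence both relative to DMSO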
PAX8 inh HTS = PAX8 transcriptional activity inhibition | actives 1.2% (n = 360,000) | RMG-I TPO-luciferase reporter, SteadyGlo, 24 h | inhibition, % at 12.6 µM;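 active = mean replicate inhibition at least 60% with every replicate also reaching 60%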;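 note: luciferase light reporting Pax8 driven TPO promoter activity; plate controls were median of neutral control wells for no effect and mitoxantrone controls for full effect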
TWEAK Fn14 block = blocks TWEAK-Fn14 interaction in a reporter cell assay. inhibition, % at 10 µM. TWEAK-stimulated Fn14 reporter cells, luciferase luminescence, 8 h. actives 2% (n = 360,000). AID 1159606; in the data active = inhibition above about 50%
TROY NFkB inh = blocks TROY-dependent signaling in reporter cells | inhibition, % at 10 µM | AID 1347056 | actives 0.98% (n = 360,000) | Q293 LMP1-TROYcd NF-kB luciferase reporter, 4 h;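 active = compounds whose plate-normalised and pattern-corrected inhibition of the luciferase reporter signal at the single screening dose is 50% or more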
LGR2 antag = blocks bursicon-induced cAMP signaling via Drosophila LGR2 | HEK293 LGR2, CRE-luciferase, bursicon-stimulated, 4 h | inhibition, % at 9.99 µM | actives 0.35% (n = 380,000) | AID 720647;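 active = drop in luminescence signal, shown as inhibition above about 50% in the replicate tests, limit read from the data, passing the limit was not always enough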;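 note: agonist challenge used bursicon conditioned medium at about half maximal strength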
An asterisk follows results filed as active; ? = inconclusive; nt = no result shown.

SMILES | EBV LMP1 NFkB | EWS-Fli block | PAX8 inh HTS | TWEAK Fn14 block | TROY NFkB inh | LGR2 antag
O=C(COC(=O)c1ccc(O)cc1O)Nc1ccc2ccccc2c1 | 3 | -65 | -66 | -36 | 20 | -9
C[C@@H]1CN([C@@H](C)CO)C(=O)Cc2cc(NC(=O)NC3CCCCC3)ccc2O[C@@H]1CN(C)Cc1ccc(-c2ccccc2)cc1 | nt | 6 | 102* | nt | nt | 11
CC1CCCC=CC2CC(OC(=O)CN(C)C)CC2C(O)C=CC(=O)O1 (stereo not drawn) | -91 | 63* | 115* | 41 | -10 | nt
O=C(CNC(=O)c1ccccc1)OCc1ccc([N+](=O)[O-])cc1 | 1 | nt | -2 | 10 | -3 | 10
O=C(N[C@H]1CC[C@H](CCn2cc(-c3ccccc3)nn2)O[C@H]1CO)c1cnccn1 | nt | -1 | 13 | nt | nt | -1
CCCNC(=O)Nc1ccc2c(c1)OC[C@@H](C)N(CC1CCCC1)C[C@H](C)[C@@H](OC)CN(C)C2=O | nt | -7 | 8 | nt | nt | 5
Oc1cc(Nc2ccccc2)cc2cccnc12 | -2 | 15 | 96* | 1 | 9 | 27
C[C@@H]1CCCCO[C@@H](CN(C)S(=O)(=O)c2ccccc2)[C@H](C)CN([C@H](C)CO)C(=O)c2cc(NS(=O)(=O)c3ccc(F)cc3)ccc2O1 | nt | 21 | -15 | nt | nt | 4
CN1c2ccc(-c3ccccc3)cc2[C@H]2[C@H](CCN2C(=O)NC2CCCCC2)[C@@H]1CO | nt | 4 | 89* | nt | nt | 39
CN(C)/C=N/C1=C(C#N)C(c2cccs2)c2ccc3ccccc3c2O1 (stereo not drawn) | -22 | 54* | -4 | -17 | -34 | -65
COc1ccc(NC(=O)N(C)C[C@H]2Oc3ccc(NS(=O)(=O)c4ccc(C)cc4)cc3C(=O)N([C@H](C)CO)C[C@@H]2C)cc1 | nt | -7 | 17 | nt | nt | -3
CC(C)N(CCCNC(=O)c1ccc(CS(=O)(=O)c2c(Cl)cccc2Cl)o1)Cc1ccccc1 | 0 | 3 | 62* | 6 | -7 | -12
CNC(=O)C[C@@H]1CC[C@@H]2[C@@H](COc3ccc(NS(=O)(=O)c4ccccc4C)cc3C(=O)N2C)O1 | nt | 0 | -8 | nt | nt | 1
C[C@H]1CN([C@@H](C)CO)C(=O)Cc2cc(N(C)C)ccc2O[C@@H]1CN(C)Cc1ccc(Oc2ccccc2)cc1 | nt | 1 | -3 | nt | nt | -19
COc1ccccc1-c1ccc2c(c1)C(C)(Cc1ccc(Cl)c(Cl)c1)C(=O)N2 (stereo not drawn) | nt | -1 | 12 | 18 | 2 | 0
C[C@H]1CCCCO[C@@H](CN(C)C(=O)CCCN(C)C)[C@@H](C)CN([C@@H](C)CO)C(=O)c2cc(NC(=O)C3CCCCC3)ccc2O1 | nt | -7 | nt | nt | nt | -3
C[C@H](CO)N1C[C@H](C)[C@@H](CN(C)C(=O)c2ccncc2)OCCCC[C@H](C)Oc2ccc(N(C)C)cc2C1=O | nt | 0 | -10 | nt | nt | nt
COc1cccc2cc(-c3nnc(-c4ccccc4)o3)c(=O)oc12 | 50* | 16 | -71 | 73* | 70* | 11
C[C@H](CO)N1C[C@H](C)[C@H](CN(C)Cc2ccc(Cl)c(Cl)c2)Oc2ccc(NC(=O)Nc3ccc4c(c3)OCO4)cc2C1=O | nt | 1 | nt | nt | nt | 6
Cc1c(C(=O)Nc2ccc(Br)cc2)cnn1C | -18 | nt | -43 | -12 | -82 | 8
COc1ccc(/C=C2\Cc3ccccc3C2=O)cc1OC | 2 | -137 | -7 | -5 | -66 | -21
C=C1C(=O)O[C@@H]2[C@H]3O[C@]3(C)CC/C=C(\C)CC[C@@H]12 | 35 | 2 | 101* | 39 | 18 | 20
CCCc1c(-c2ccccc2OC)ncn1CCc1ccccc1OC | nt | 36 | 49 | nt | nt | 28
O=C(C[C@@H]1C[C@@H]2c3cc(NC(=O)Nc4ccccc4)ccc3O[C@@H]2[C@@H](CO)O1)NCc1cccc(F)c1 | nt | 2 | 8 | nt | nt | -10
COc1cccc(S(=O)(=O)N2CC3(CCN(C)CC3)c3c([nH]c4cc(OC)ccc34)[C@@H]2CO)c1 | nt | 1 | -8 | nt | nt | -7
SMILES | EBV LMP1 NFkB | EWS-Fli block | PAX8 inh HTS | TWEAK Fn14 block | TROY NFkB inh | LGR2 antag
COc1ccc2c3c(n(C)c2c1)[C@H](CO)N(C(=O)Nc1ccc(F)cc1)CC31CN(CC2CCOCC2)C1 | nt | 7 | nt | nt | nt | -2
O=C1OCC2=C1C(c1ccc3c(c1)OCO3)c1cc3c(cc1O2)OCO3 (stereo not drawn) | 59* | 39 | -2 | 1 | 13 | -30
Fc1ccccc1-c1csc(=Nc2cccnc2)n1CCCn1ccnc1 | 2 | 32 | -31 | 55* | 25 | nt
CCOC(=O)Cn1c(=O)c2c(nc3n2CCCCN3c2ccc(C)cc2)n(C)c1=O | 2 | nt | 9 | 18 | 8 | nt
CN1C(=O)c2cc(NC(=O)C3CC3)ccc2OC[C@H]2O[C@@H](CC(=O)NCc3ccccc3F)CC[C@@H]21 | nt | -1 | -16 | nt | nt | -7
Cc1ccc(S(=O)(=O)Nc2ccc3c(c2)C(=O)N([C@H](C)CO)C[C@H](C)[C@@H](CN(C)Cc2ccc(Cl)c(Cl)c2)OCCCC[C@@H](C)O3)cc1 | nt | 18 | 20 | nt | nt | -17
CS(=O)(=O)Nc1ccc2c(c1)[C@@H]1C[C@@H](CC(=O)NCc3ccc(-c4ccccc4)cc3)O[C@@H](CO)[C@@H]1O2 | nt | 57* | 82* | nt | nt | 8
O=C(CSc1ncnc2scc(-c3ccc(Cl)cc3)c12)NCc1ccc2c(c1)OCO2 | -8 | nt | nt | 86* | -2 | nt
O=C(CSc1nc2ccccc2s1)Nc1ccc(N2CCOCC2)c(Cl)c1 | 19 | nt | -8 | 38 | 28 | 8
CCC(O)(CC)C(=O)NN(C(=O)CCl)c1ccccc1 | -10 | 17 | -19 | 23 | 2 | 4
CCOc1cccc2sc(NC(=O)CCS(=O)(=O)c3ccccc3)nc12 | 9 | 2 | 87* | 4 | -1 | 15
COc1ccc(C(=O)/C=C/C(=O)N(CC(=O)NC2CCCCC2)Cc2ccccc2OC)c(O)c1 | 16 | ? | 3 | 91* | 91* | ?
COc1ccc(NC(=O)COC(=O)c2c3c(nc4ccccc24)CCCC3)cc1Cl | 29 | nt | nt | 65* | 53* | nt
O=C1N[C@@H](Cc2c[nH]c3ccccc23)COC(=O)[C@@H](Cc2ccc(F)cc2)CC/C=C/C[C@@H]1CC(=O)N(CCO)Cc1ccccc1 | 1 | 10 | 75* | 55* | 30 | 16
CCCCCCCn1c(=O)c(C(=O)OC)c(N)c2ccccc21 | 14 | 18 | 8 | 51* | 39 | 11
O=C1c2cccc3cccc(c23)C(=O)N1c1nccs1 | -3 | nt | nt | 5 | -22 | nt
CCOC(=O)N1CCN(C(=O)C[C@@H]2C[C@@]3(C(=O)OCC)CCC=C3N(Cc3ccc(Cl)cc3Cl)C2=O)CC1 | nt | 5 | 12 | 7 | -3 | 10
COc1ccccc1NC(=O)N[C@@H]1CC[C@@H](CC(=O)N2CCC(Cc3ccccc3)CC2)O[C@H]1CO | nt | 3 | 28 | nt | nt | 12
C[C@H]1CN([C@@H](C)CO)C(=O)c2cc(NS(=O)(=O)c3cccs3)ccc2O[C@H]1CN(C)Cc1ccc2c(c1)OCO2 | nt | 5 | nt | nt | nt | -22
C[C@@H]1CN([C@@H](C)CO)C(=O)c2cc(C#CCc3ccccc3)cnc2O[C@@H]1CN(C)C(=O)C1CC1 | nt | -5 | nt | nt | nt | 7
Cc1ccc2nc(NC(=S)NC(=O)c3cccs3)sc2c1 | -32 | nt | nt | 43 | 54* | nt
CCN1CCN(C(=S)Nc2ccc3nc(N4CCN(CC)CC4)cc(C)c3c2)CC1 | 3 | nt | nt | -15 | 13 | 15
Cc1ccc(S(=O)(=O)Nc2ccc3c(c2)C(=O)N([C@H](C)CO)C[C@@H](C)[C@H](CN(C)C(=O)Nc2ccc(F)cc2)OCCCC[C@@H](C)O3)cc1 | nt | 12 | 61* | nt | nt | -23
COc1cc(-c2cnc3c(NC=O)cc(-c4ccccc4Cl)cn23)cc(OC)c1OC | nt | 45 | 76* | 59* | 44 | -10
